Reference: ChEMBL document CHEMBL3988442, “University of Dundee, Small-Polar-MMV Screening Library” (2021)
For some assays here: Entries with a potency or affinity are not part of this list.

How the values were obtained:
Set-up in all cases: scale not given: direction of the effect not stated beside the values
[1] = target: Protein translocase subunit SecA (Escherichia coli (strain K12)) (UniProt P10408); experiment: Assay to Identify E. coli SecA ATPase Inhibitors; format: functional; conditions: 30 µM
Chain of Protein translocase subunit SecA (Escherichia coli (strain K12)) (P10408 whole entry): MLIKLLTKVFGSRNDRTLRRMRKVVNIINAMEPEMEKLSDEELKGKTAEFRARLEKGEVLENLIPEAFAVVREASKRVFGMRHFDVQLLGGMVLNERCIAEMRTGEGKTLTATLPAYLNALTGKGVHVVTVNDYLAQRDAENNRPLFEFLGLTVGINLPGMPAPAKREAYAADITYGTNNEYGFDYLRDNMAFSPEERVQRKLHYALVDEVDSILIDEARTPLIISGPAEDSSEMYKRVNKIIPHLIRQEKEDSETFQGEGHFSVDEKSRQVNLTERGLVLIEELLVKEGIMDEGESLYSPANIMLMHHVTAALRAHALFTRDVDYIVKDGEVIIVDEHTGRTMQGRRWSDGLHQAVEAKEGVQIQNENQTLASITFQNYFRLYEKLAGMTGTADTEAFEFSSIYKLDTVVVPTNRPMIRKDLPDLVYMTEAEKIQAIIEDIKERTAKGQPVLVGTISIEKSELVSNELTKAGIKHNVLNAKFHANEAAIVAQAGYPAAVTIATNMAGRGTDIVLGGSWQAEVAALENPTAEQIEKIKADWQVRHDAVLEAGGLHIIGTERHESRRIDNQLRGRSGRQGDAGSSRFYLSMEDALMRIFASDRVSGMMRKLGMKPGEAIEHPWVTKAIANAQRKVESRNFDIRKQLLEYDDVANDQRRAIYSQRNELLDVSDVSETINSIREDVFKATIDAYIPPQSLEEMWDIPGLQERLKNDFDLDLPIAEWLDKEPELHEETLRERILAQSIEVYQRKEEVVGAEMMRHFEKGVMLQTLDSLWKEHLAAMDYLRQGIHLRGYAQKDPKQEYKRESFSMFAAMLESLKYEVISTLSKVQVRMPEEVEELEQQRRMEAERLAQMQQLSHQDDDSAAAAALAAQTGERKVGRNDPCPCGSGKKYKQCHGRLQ

[2] = target: T1, Ubiquitin-activating enzyme e1, putative (Leishmania donovani (strain BPK282A1)) (UniProt E9BSI1); experiment: Leishmania donovani Ubiquitin Activating Enzyme (LdE1); format: functional; conditions: 30 µM
T1 sequence (whole entry): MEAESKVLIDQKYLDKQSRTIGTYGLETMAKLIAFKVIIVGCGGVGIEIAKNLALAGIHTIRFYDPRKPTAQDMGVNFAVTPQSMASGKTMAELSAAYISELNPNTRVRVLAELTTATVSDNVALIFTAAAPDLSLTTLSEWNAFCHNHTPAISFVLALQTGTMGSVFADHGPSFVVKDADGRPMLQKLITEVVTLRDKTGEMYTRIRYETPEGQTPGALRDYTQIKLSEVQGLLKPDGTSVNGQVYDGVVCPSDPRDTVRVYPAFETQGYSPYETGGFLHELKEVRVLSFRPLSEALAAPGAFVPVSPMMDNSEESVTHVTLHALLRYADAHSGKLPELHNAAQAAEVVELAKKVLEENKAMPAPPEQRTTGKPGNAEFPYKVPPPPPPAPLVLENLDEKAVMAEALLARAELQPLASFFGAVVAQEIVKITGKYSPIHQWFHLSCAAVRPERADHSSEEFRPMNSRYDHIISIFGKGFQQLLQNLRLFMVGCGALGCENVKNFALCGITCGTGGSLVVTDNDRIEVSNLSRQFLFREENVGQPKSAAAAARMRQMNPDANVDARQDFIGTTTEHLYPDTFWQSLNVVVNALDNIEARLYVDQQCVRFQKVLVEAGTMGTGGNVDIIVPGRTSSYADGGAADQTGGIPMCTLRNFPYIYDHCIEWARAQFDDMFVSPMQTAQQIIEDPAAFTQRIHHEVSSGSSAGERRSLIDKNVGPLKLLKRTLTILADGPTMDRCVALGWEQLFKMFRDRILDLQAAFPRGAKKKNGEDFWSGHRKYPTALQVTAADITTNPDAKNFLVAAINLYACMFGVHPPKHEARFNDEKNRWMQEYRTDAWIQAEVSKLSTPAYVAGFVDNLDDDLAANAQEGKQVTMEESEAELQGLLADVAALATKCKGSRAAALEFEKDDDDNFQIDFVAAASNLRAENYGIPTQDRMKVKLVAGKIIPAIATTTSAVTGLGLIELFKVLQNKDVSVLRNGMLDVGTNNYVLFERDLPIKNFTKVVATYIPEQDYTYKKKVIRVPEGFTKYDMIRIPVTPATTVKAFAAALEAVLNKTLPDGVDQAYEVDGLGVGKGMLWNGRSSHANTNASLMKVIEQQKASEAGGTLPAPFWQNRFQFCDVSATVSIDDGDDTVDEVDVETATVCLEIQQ

[3] = target: Sialic acid-binding Ig-like lectin 9 (Homo sapiens) (UniProt Q9Y336); experiment: Hs-Siglec9 ALPHAscreen SOP 20170721; conditions: 10 µM
Chain of Sialic acid-binding Ig-like lectin 9 (Homo sapiens) (Q9Y336 whole entry): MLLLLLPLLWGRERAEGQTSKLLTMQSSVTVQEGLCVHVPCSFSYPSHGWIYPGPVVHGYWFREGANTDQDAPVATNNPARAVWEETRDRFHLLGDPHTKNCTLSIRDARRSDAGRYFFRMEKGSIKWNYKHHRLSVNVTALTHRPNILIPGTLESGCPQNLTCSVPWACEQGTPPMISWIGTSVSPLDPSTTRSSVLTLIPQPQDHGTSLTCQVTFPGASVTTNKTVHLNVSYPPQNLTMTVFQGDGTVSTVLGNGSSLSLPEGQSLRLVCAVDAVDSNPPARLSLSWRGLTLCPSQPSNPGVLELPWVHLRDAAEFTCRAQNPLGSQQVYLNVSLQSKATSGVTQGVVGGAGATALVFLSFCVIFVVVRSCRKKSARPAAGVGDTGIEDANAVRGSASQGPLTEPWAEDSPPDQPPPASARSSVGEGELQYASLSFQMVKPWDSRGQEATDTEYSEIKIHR

[4] = system: Trypanosoma cruzi; experiment: Trypanosoma cruzi phosphomannomutase and mannose-1-phosphate guanylyltransferase assay; format: functional; conditions: 10 µM
[5] = target: T2, Arginase-2, mitochondrial (Homo sapiens) (UniProt P78540); experiment: in vitro enzyme assay to detect the production of urea directly proportional to the activity of Arginase II; format: functional; conditions: 33.3 µM; further: in the data most compounds retested in dose-response had high values
T2 sequence (whole entry): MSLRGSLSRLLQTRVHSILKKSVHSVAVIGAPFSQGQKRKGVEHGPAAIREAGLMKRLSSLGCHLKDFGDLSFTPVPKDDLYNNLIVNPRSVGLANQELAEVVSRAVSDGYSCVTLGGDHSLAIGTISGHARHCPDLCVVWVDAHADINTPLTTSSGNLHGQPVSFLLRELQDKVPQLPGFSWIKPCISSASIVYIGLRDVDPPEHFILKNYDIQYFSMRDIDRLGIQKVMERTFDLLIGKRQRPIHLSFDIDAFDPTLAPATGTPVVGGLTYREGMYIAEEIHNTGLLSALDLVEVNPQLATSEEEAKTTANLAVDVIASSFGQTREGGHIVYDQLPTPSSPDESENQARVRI

[6] = target: T3, Proteasome subunit beta (Trypanosoma cruzi) (UniProt O96673); experiment: Trypanosoma cruzi proteasome chymotrypsin-like activity (TcProtChymo) assay.; further: in the data most compounds retested in dose-response had high values; format: functional; conditions: 9.37 µM
T3 sequence (whole entry): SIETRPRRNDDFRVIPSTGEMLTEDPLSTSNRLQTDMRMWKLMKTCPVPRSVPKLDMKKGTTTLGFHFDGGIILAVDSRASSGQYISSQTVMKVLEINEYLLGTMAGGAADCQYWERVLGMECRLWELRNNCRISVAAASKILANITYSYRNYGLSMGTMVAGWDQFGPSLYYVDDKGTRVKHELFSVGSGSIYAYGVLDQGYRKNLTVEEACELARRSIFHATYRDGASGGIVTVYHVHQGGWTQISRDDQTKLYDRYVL

[7] = species: Homo sapiens; experiment: To identify inhibition of the IFN signalling (Jak-Stat) pathway via expression of an eGFP reporter gene under the control of an IFN-stimulated response element (ISRE) containing MxA promoter.; format: functional; conditions: 30 µM
[8] = target: T4, Tyrosyl-tRNA synthetase, putative (Trypanosoma cruzi (strain CL Brener)) (UniProt Q4DSP6); experiment: Trypanosoma cruzi tyrosyl tRNA synthetase (TcYRS) _High Tyrosine SOP; format: functional; conditions: 30 µM; further: in the data most compounds retested in dose-response had high values
T4 sequence (whole entry): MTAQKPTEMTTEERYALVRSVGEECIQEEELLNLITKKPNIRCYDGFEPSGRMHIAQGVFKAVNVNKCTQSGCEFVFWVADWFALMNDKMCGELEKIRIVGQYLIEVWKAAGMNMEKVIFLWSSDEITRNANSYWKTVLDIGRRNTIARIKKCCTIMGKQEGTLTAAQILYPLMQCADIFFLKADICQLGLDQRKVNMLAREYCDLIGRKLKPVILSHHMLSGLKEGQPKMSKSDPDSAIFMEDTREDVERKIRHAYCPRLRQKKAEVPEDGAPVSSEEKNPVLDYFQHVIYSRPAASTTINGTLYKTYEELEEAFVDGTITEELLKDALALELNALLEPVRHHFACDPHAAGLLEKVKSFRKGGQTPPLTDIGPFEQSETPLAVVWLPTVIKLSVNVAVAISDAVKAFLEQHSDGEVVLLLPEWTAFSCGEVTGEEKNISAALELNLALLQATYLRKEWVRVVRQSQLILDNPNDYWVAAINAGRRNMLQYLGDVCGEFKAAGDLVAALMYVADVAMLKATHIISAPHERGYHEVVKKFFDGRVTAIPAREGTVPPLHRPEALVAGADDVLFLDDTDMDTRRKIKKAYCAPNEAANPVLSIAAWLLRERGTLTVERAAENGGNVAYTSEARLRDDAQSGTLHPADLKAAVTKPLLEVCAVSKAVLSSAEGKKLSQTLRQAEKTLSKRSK

[9] = target: T4, Tyrosyl-tRNA synthetase, putative (Trypanosoma cruzi (strain CL Brener)); experiment: Trypanosoma cruzi tyrosyl tRNA synthetase (TcYRS) SOP; format: functional; conditions: 30 µM
[10] = target: Chromo domain-containing protein 1 (Saccharomyces cerevisiae (strain ATCC 204508 / S288c) (Baker's yeast)) (UniProt P32657); experiment: ScCHD-1 Enzyme Inhibition Assay; format: functional; conditions: 30 µM; further: in the data most compounds retested in dose-response had high values
Chain of Chromo domain-containing protein 1 (Saccharomyces cerevisiae (strain ATCC 204508 / S288c) (Baker's yeast)) (P32657 whole entry, the tested form may be a part): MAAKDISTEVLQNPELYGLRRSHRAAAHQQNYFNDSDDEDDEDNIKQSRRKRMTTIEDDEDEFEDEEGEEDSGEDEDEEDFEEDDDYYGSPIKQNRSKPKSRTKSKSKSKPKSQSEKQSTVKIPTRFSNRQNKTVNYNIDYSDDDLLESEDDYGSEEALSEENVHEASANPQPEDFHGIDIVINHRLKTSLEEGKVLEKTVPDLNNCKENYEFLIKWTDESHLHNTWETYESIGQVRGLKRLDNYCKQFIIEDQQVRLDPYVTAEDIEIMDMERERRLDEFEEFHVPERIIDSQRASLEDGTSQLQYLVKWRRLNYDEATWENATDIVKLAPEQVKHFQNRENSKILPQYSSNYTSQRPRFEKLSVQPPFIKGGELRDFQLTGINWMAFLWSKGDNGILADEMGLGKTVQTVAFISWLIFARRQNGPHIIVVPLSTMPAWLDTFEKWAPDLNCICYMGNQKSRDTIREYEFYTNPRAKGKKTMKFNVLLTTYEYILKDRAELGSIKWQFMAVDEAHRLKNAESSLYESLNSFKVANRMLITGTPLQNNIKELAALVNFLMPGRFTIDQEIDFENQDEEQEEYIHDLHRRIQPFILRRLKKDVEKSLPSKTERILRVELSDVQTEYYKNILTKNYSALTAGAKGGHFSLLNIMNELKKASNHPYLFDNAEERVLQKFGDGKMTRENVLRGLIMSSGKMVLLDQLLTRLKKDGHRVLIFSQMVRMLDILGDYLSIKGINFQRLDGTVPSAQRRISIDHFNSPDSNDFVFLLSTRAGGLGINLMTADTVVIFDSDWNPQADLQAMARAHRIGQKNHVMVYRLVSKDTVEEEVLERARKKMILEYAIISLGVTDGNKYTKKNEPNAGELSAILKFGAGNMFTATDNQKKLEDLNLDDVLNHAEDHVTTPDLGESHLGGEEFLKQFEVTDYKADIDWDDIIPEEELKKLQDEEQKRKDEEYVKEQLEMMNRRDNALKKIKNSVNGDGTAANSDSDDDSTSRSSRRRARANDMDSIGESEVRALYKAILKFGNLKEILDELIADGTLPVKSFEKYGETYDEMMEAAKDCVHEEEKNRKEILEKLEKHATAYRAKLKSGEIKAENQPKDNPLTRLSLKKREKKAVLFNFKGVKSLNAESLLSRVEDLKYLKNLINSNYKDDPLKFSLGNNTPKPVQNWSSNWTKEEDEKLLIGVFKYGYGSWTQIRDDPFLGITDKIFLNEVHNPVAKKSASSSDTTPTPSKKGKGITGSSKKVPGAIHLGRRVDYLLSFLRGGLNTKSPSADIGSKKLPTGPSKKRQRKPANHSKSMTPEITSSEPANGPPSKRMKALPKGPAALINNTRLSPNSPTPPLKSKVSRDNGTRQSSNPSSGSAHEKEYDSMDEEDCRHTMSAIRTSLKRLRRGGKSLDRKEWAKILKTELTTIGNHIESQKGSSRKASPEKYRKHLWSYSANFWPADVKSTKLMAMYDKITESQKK

Row | SMILES | Percent Effect [1] | Percent Effect [2] | Percent Effect [3] | Percent Effect [4] | Percent Effect [5] | Percent Effect [6] | Percent Effect [7] | Percent Effect [8] | Percent Effect [9] | Percent Effect [10]
1 | Cc1cc(C)n(CC2CCCN2CCS(=O)(=O)c2ccccc2)n1 (stereo not given) | -0.665% | -7.69% | -1.27% | 0.845% | 9.43% | -2.47% | 18.7% | 1.44% | -1.21% | 1.56%
2 | CS(=O)(=O)N1CCC(c2nnc3ccc(C(=O)N4CCCC4)cn23)C1 (stereo not given) | -4.16% | -42.9% | -5.27% | -3.8% | -2.02% | 16.9% | 6.07% | 0.526% | 5.13% | -3.44%
3 | CCc1ncnc2c1CCN(Cc1ccc(OC)cc1)CC2 | -4.58% | -6.49% | -0.0854% | 2.82% | -2.02% | -3.79% | -6.35% | 1.58% | -12.8% | 0.0386%
4 | Cn1ccc(C(=O)NCc2cccc(NC(=O)C3CCC3)c2)cc1=O | -3.75% | 26% | 5.5% | 4.48% | -1.84% | 12.3% | 12% | 2.94% | 21.2% | -9.82%
5 | CNc1snc(C)c1C(=O)N1CCCC(n2ccnc2C(C)C)C1 (stereo not given) | -0.908% | 0% | 1.03% | 2.21% | 0.444% | 5% | 14.7% | 1.58% | 0% | -1.07%
6 | Cc1nc(O)c2nnn(C[C@H]3CCCN3C(=O)C(C)(C)C)c2n1 | -2.69% | 12% | 5.82% | -2.37% | -1.33% | 7.88% | 12.7% | 5.29% | 10% | -20.8%
7 | CCCc1cc(CNC(=O)C2CCOc3ccccc3C2)on1 (stereo not given) | -1.27% | 10.8% | 3.17% | 2.62% | 15.7% | 10.8% | 29.7% | 5.85% | 14.6% | -2.75%
8 | Cn1cc(CN2CCCN(C(=O)c3cc[nH]n3)CC2)cn1 | -1.81% | 5.13% | -4.2% | 4.22% | -0.41% | -6.57% | 23.7% | 0.478% | 13.2% | -1.64%
9 | CC(=O)N1C[C@@H](c2ccsc2)[C@@H]2CN(Cc3ccccc3)CC[C@@H]21 | -3.48% | 12% | 0.781% | 1.77% | 0.885% | 12.2% | 12.3% | 10.6% | 7.5% | -25.4%
10 | COc1ccc(CC(=O)N2CCc3nnc(N(C)C)cc3C2)cc1F | -3.64% | 12.8% | -2.71% | -1.97% | 1.23% | 17.7% | 20.5% | 5.26% | 6.02% | -0.877%
11 | CN1CC(c2ccccc2)CC12CCN(C(=O)c1cncc(Cl)c1)CC2 (stereo not given) | -4.25% | 5.41% | 3.4% | -0.679% | 0.35% | 12.3% | 12.2% | 7.98% | 14.6% | -5.7%
12 | CC(CC#N)NC(=O)c1cc(Br)c2c(c1)OCCO2 (stereo not given) | -2.19% | -5.33% | -0.459% | -4.22% | 3.1% | -1.61% | 7.62% | 0.526% | 2.56% | -4.98%
13 | CCn1ccnc1CN1CCCN(C(=O)c2cc(Cl)c[nH]2)CC1 | -1.59% | 12.8% | 9.67% | 7.98% | 8.61% | 1.79% | 10.2% | 3.35% | 22.9% | -8.12%
14 | CC(C)CN1CCC2(CCN(Cc3ccoc3)CC2)C1=O | -1.85% | 27.3% | 3.42% | 3.94% | -4.57% | 19.7% | -0.618% | 10.6% | 12.5% | -9.31%
15 | Cc1cc(CN(C)C(=O)c2ccnc(N(C)C)c2)no1 | -2.33% | 8% | 1.08% | -5.82% | 2.22% | 4.67% | 9.46% | 3.68% | 10.3% | -13.6%
16 | Cc1nc(N2CCCC2)nc2c1CN(C(=O)N1CCOCC1)CC2 | -4.38% | 14.3% | 1.78% | 0.75% | 3.2% | 15.9% | 1.81% | 10.6% | 15% | -9.99%
17 | Cc1ccc(C(=O)N2CCC3(CC2)CC(N2CCOCC2)C3)cc1 | -2.43% | 9.09% | -5.57% | 1.31% | 0.457% | -3.18% | -1.46% | 3.87% | 2.5% | 0.386%
18 | Cc1ccc(C(=O)NCCNc2ncccc2C#N)c(=O)[nH]1 | -1.94% | 5.2% | -3.54% | -8.77% | -15% | 15.3% | 17.6% | 6.86% | 7.06% | -7.29%
19 | CCC1c2ccsc2CCN1C(=O)NCc1cc[nH]n1 (stereo not given) | -7.17% | 7.69% | -4.75% | -4.79% | 0% | 7.25% | 21.4% | 2.39% | 6.02% | -1.84%
20 | COc1cccc(COCC(=O)N2CCCC(n3ccnc3C)C2)c1 (stereo not given) | -2.06% | -5.13% | -2.52% | 4.6% | 4.92% | -4.35% | 19.1% | -3.35% | 1.21% | 2.95%
21 | CCc1noc(C(C)N2CCC(N3CCCC3)CC2)n1 (stereo not given) | -9.65% | 16% | 8.32% | 5.02% | -5.76% | 7.38% | -3.75% | 5.79% | 12.8% | -10.6%
22 | CCNC(=O)[C@@H]1C[C@@H](NC(=O)c2cccnc2O)CN1Cc1ccsc1 | -5.31% | 16.2% | 11.3% | 3.59% | 17.1% | 19.2% | 2.29% | 6.92% | 21.9% | -4.37%
23 | CNC(=O)CN1CCCC12CCN(C(=O)c1ccc(F)cc1)CC2 | -1.29% | 1.3% | -0.371% | -6.75% | 3.2% | 8.33% | 22.8% | -0.966% | -5% | -4.71%
